In the OligoGym collection one finds sensor-assay potency score (higher = more potent) data, which are given here for 40 sequences.
Also: reference of the scale not given here.

One experiment concerns the target DOCK1. Kind of experiment: pooled miR-30 sensor sort-seq; sequence = guide strand. Particulars: shRNA.
As for TTATACATCATCACTACACAGC, the sensor-assay potency score (higher = more potent) was -0.419.

TTCACATCGTTGACGATCGTTG: the sensor-assay potency score (higher = more potent) was -0.549.

As for TACATCATCACTACACAGCTTC, the sensor-assay potency score (higher = more potent) stood at 0.384.

Regarding TTAACAGTCTCAAACCAGCGTG, the sensor-assay potency score (higher = more potent) was -0.984.

In the case of TTAGAGTCCTGTGATGACCTGT, the sensor-assay potency score (higher = more potent) worked out at 0.59.

On to TTGTCTGTTAATATCTATGTTC, for which the sensor-assay potency score (higher = more potent) is -0.583.

Take TTTCACATCGTTGACGATCGTT: the sensor-assay potency score (higher = more potent) was -0.0463.

The target in the next experiment is DOK4. The description is as above. Particulars: shRNA.
With TAGCAGGATGAATCTGTTGAGG, the sensor-assay potency score (higher = more potent) was -1.03.

As for TCTAGCTCTGAGTCGCAGGTGA, the sensor-assay potency score (higher = more potent) is -0.0163.

TTCCCCAGCATCACACATCCGG: the sensor-assay potency score (higher = more potent) was -0.865.

Turning to TTCTCCCAGACTGATGTCGTTG, the sensor-assay potency score (higher = more potent) was -1.27.

Consider TCTGAGTCGCAGGTGAAGGTAC, for which the sensor-assay potency score (higher = more potent) was -0.935.

TTCTTCTCCATTTCCAGCAGGA gave a sensor-assay potency score (higher = more potent) of 0.267.

For TTGAGGAGGTCTGTTTCCGAGC, the sensor-assay potency score (higher = more potent) was -1.09.

In the case of TAGTGTCTTGTACCACTCCTCT, the sensor-assay potency score (higher = more potent) is -0.903.

For the sequence TTGCTGATCTCAGTCACCTTGG, the sensor-assay potency score (higher = more potent) was -0.109.

In turn, TTTAGCAGGATGAATCTGTTGA yielded a sensor-assay potency score (higher = more potent) of 0.432.

As for ATAGTGTCTTGTACCACTCCTC, the sensor-assay potency score (higher = more potent) is -0.442.

TAGCTCTGAGTCGCAGGTGAAG: the sensor-assay potency score (higher = more potent) was -1.6.

A further experiment has as its target DPEP3. The experiment is described as above. As to conditions: shRNA.
As to TTCCACTTGTCTGAAGACCCGC, the sensor-assay potency score (higher = more potent) is -0.394.

TGAACTTGGTGGAACTCTCTGC: the sensor-assay potency score (higher = more potent) was 0.129.

Take TACATGTGGTGTCTGAACTTGG: the sensor-assay potency score (higher = more potent) was -0.261.

Regarding ATGTGGTGTCTGAACTTGGTGG, the sensor-assay potency score (higher = more potent) is -0.807.

As to ATTCTTGTAACGCTGTCTCAGG, the sensor-assay potency score (higher = more potent) is -0.648.

As to TTTGAGAGCTGTTCAGACCTTC, the sensor-assay potency score (higher = more potent) was determined as 0.484.

Take TTGGTGGAACTCTCTGCCCATG: the sensor-assay potency score (higher = more potent) was -1.6.

TTGTCTGAAGACCCGCAGCAGG: the sensor-assay potency score (higher = more potent) is -1.57.

Consider TCAACAAATTGTCACACACAGC, for which the sensor-assay potency score (higher = more potent) is -1.21.

Sequence AAGCACATTCTTGTAACGCTGT had a sensor-assay potency score (higher = more potent) of 0.352.

With TGAAGCTCTTCCTCGCTCCAGC, the sensor-assay potency score (higher = more potent) was -0.659.

In the case of AAATTGTCACACACAGCTCTGG, the sensor-assay potency score (higher = more potent) was -0.275.

In the case of ATTTCGCAGGTTAACATCCTGA, the sensor-assay potency score (higher = more potent) is -0.609.

For the next experiment, the target named is DPM2. The experiment is described as above. Particulars: shRNA.
For the sequence TTCAGCATCACATAGGAGATGA, the sensor-assay potency score (higher = more potent) is -0.473.

Take TACTTGTGGATGACATGCTGAC: the sensor-assay potency score (higher = more potent) was -0.0583.

As to TCTCTTGGTCTTCAGCATCACA, the sensor-assay potency score (higher = more potent) was -1.19.

As to TTGTGGATGACATGCTGACTGT, the sensor-assay potency score (higher = more potent) is -1.33.

As to TCTTGGTCTTCAGCATCACATA, the sensor-assay potency score (higher = more potent) is -1.79.

TCCCACAAACAGGAGCAGCAGG: the sensor-assay potency score (higher = more potent) was -1.71.

For the sequence ATACTTGTGGATGACATGCTGA, the sensor-assay potency score (higher = more potent) is -0.113.

The sequence TAGGTGAAGATGATCAGGCTAA returned a sensor-assay potency score (higher = more potent) of 0.29.
